High-throughput results as filed in PubChem.
An excerpt weighted towards active compounds, which were near 3.4% of everything screened.
KLK7 zymogen act = proKLK7 (human) activation, primary screen | P49862 | purified proKLK7, EDANS-DABCYL substrate fluorescence; 100% is mature enzyme control, 0% vehicle | activation, % at 7 µM | 370,000 tested, 0.9% active;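 active means activation above the mean of all tested compounds plus 3 SD, computed per campaign excluding outliers beyond control limits, cut at about 13% in these data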
sPLA2-III inh = Blocks human group III sPLA2 activity; QFRET BODIPY PC-A2 liposome hydrolysis, fluorescence; 370,000 tested, 0.56% active; AID 743126; inhibition, % at 12.2 µM;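 active means inhibition above mean plus 3 SD of compounds lying within the high and low control bounds, cut at about 19% in these data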;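 further: 0% = median of test compound wells and 100% = no enzyme DMSO wells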
ADAM17 inh = ADAM17 inhibition, QFRET primary screen. P78536. recombinant ADAM17, EDANS/DABCYL FRET peptide cleavage. inhibition, % at 6.95 µM. 370,000 tested, 0.83% active. AID 720648;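 active means inhibition above the mean of compounds lying between control limits plus 3 SD, set per campaign, cut at about 8.5% in these data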;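 further: 0% = DMSO-only wells as the low control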
ADAM10 inh = ADAM10 inhibition, QFRET primary screen; AID 720582; O14672; 370,000 tested, 0.62% active; recombinant ADAM10, EDANS/DABCYL FRET peptide cleavage, 3 h; inhibition, % at 7 µM;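 active means inhibition above a per-campaign cutoff equal to the mean of compounds falling between control-based bounds plus 3 SD, cut at about 20% in these data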;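 further: 0% = DMSO wells while the 100% control is not disclosed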
CendR NRP1 mod = alters CendR peptide binding to human NRP-1; O14786; FAM-RPARPAR peptide binding to NRP-1, fluorescence polarization; inhibition, % at 25 µM; 360,000 tested, 0.85% active; AID 602438;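 active means inhibition or corrected inhibition above about 18%, plus a signal ratio from 0.5 to 1.5, limit read from the data, passing the limit was not always enough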
Target sequence (O14786 whole entry, looked up): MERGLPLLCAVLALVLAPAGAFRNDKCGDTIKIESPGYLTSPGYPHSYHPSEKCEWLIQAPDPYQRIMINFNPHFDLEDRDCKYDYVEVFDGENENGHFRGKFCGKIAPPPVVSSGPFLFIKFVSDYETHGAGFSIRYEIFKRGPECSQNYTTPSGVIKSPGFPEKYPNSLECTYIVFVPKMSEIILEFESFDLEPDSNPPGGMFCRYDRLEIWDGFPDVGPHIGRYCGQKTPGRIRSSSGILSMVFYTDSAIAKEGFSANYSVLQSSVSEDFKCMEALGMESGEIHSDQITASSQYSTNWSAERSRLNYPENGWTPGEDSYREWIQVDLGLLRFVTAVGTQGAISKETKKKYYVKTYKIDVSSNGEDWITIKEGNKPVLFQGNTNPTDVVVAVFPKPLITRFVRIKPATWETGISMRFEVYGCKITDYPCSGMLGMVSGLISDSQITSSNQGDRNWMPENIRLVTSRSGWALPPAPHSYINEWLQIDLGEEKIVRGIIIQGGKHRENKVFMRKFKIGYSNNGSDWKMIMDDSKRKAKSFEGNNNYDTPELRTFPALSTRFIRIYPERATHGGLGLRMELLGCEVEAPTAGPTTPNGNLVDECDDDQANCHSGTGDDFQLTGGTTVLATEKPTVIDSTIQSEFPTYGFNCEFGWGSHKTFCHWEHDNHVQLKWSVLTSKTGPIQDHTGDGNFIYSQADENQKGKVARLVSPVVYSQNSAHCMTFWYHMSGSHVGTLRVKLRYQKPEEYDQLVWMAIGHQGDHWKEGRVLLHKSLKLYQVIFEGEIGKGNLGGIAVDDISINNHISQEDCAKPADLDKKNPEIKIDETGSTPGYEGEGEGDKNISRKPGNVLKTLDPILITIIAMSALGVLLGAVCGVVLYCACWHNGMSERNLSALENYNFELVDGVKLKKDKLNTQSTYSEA
KLK7 act conf = proKLK7 activation, confirmation | shares compounds with KLK7 zymogen act | purified proKLK7, EDANS-DABCYL substrate fluorescence; scaled: vehicle 0, mature enzyme 100 | activation, % at 7 µM | 3,200 tested, 68% active;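 active means activation, as change over the incubation, above the mean of all tested compounds plus 3 SD, cut at about 13% in these data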
EDANS-DABCYL int = counter-screen for kallikrein-7 activators: EDANS-DABCYL optical interference; shares compounds with KLK7 zymogen act; EDANS-DABCYL substrate fluorescence interference, no enzyme, 4 h; solvent 0%, active enzyme control 100%; activation, % at 7 µM; 3,200 tested, 80% active;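 active means activation above the all-compound mean plus 3 SD, ignoring values outside control-based bounds, cut at about 4.8% in these data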;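 further: value is the 4 h activation minus the activation read at time zero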
EDANS interf = optically interferes with EDANS-DABCYL fluorescence, kallikrein-7 activator counter-screen; 250 tested, 20% active; EC50, µM; AID 720493; EDANS-DABCYL peptide fluorescence interference, no enzyme; shares compounds with KLK7 zymogen act;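 active means compounds that raise the fluorescence signal in this interference counterscreen, with EC50 at or below 10 µM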;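 further: intact quenched peptide substrate alone read at 355 nm excitation and 520 nm emission; signal is fluorescence gain from T0 to T4 after four hours at room temperature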
The depositor's hits bear a star; i = inactive; / = no result given.

SMILES | KLK7 zymogen act | sPLA2-III inh | ADAM17 inh | ADAM10 inh | CendR NRP1 mod | KLK7 act conf | EDANS-DABCYL int | others
COC(=O)[C@]12C[C@H](CC(=O)NCc3ccc(C)o3)C(=O)N(Cc3ccc(Cl)cc3Cl)C1=C[C@H](C(C)(C)C)O[C@@H]2C | -0.2 | -11.3 | 7.3 | 9.8 | / | / | /
Cn1c(=O)c2cc(NC(=O)Nc3cccnc3)ccc2n1Cc1ccc(Cl)cc1 | 5.6 | -5.2 | -427.2 | i | -61.8 | / | /
CCOC(=O)c1c(NC(=O)CSc2nnc(-c3cccnc3)n2Cc2ccco2)sc(C)c1C | 13.5* | -12.6 | -2.1 | 10.9 | -13.6 | 0.9 | 2.3
COC(=O)CSc1nc(C)cc(C)c1C#N | 57.5* | 5.8 | -18.4 | -45.6 | 23.1 | 124.7* | 121.1*
O=C(Nc1c(-c2ccc(F)cc2)nc2ncccn12)c1ccccc1 | 7.6 | 7.5 | -69.4 | -238.8 | / | / | /
Cn1c2ccccc2c2c(C(=O)N3CCN(C(=O)c4ccco4)CC3)cn(C3CCCCC3)c(=O)c21 | 0.0 | 0.5 | -77.1 | -277.7 | 14.2 | / | /
CCC(=O)Oc1c(C(=O)CC)cc2c(C)cc(=O)oc2c1C | 539.7* | 5.3 | -8.9 | -31.2 | -8.6 | 810.3* | 812.2*
CCCCc1c(-c2ccccc2OC)ncn1Cc1cccc(F)c1 | 0.9 | -10.5 | -0.7 | 3.9 | / | / | /
CCOC(=O)N1CCN(C(=O)c2cc3c(s2)-c2ccccc2OC3)CC1 | 31.9* | -3.4 | i | i | -18.6 | -11.8 | 2.3
CCN1c2ccccc2-c2nc3ccccc3n2C1c1ccccn1 (stereo not given) | 21.1* | 2.6 | i | i | 38.7* | 28.5* | -7.5 | EDANS interf=>69.5
O=C(C1CCCN(S(=O)(=O)c2cccs2)C1)N1CCN(Cc2ccccc2)CC1 (stereo not given) | -0.2 | 10.2 | -0.3 | -10.6 | / | / | /
O=C1CCC[C@H]2C[C@H](NCc3ccco3)CC[C@]23CCCN13 | / | 1.9 | -4.9 | -3.3 | / | / | /
O=C(Oc1ccc2ccc(=O)oc2c1)c1ccc([N+](=O)[O-])cc1 | 45.2* | -0.3 | i | i | 1.2 | 592.6* | 573.0*
O=C(NCCCN1CCCC1=O)c1cc2nc(-c3ccco3)cc(C(F)(F)F)n2n1 | 14.4* | 12.9 | -113.5 | -292.1 | 6.1 | 12.6* | 1.9 | EDANS interf=>69.5
Cc1cccc(C2=NN(c3ccccc3)[C@@H](C(=O)N3CCOC3=O)[C@@H]2C)c1 | 25.6* | 3.5 | -17.4 | -61.9 | 0.8 | 114.2* | 70.1*
CCCCOc1ccc(C(=O)NC2CCCCN(Cc3cccc(Cl)c3)C2=O)cc1 (stereo not given) | 0.6 | -2.1 | 4.1 | 13.0 | / | / | /
O=C(OCc1cn([C@@H]2C[C@H](c3ccccc3)N(Cc3cccs3)C[C@H]2O)nn1)c1ccccc1 | 0.5 | -0.7 | -0.6 | 3.6 | -9.9 | / | /
c1nc(NC[C@@H]2CCCO2)c2cc(-c3ccc4c(c3)OCO4)ccc2n1 | / | 4.0 | -28.6 | -75.9 | / | / | /
C=CC[C@@H](Cc1ccc(F)cc1)C(=O)OC[C@H]1CCCN1C(=O)[C@@H](CC=C)CC(=O)N[C@H](CO)Cc1ccccc1 | -0.2 | -31.4 | 0.6 | 13.3 | 12.7 | / | /
O=S(=O)(Nc1ccc(-c2nc3cccnc3s2)cc1)c1cc(F)ccc1F | 15.8* | -25.7 | i | i | 8.5 | 20.3* | 20.8*
CCN1CCN(c2cc3c(cc2F)c(=O)c(S(=O)(=O)c2ccccc2)cn3C)CC1 | 12.6* | 0.2 | -89.5 | -346.3 | -3.6 | 2.7 | 2.6
COc1ccccc1NC(=S)NNC(=O)c1ccc(O)cc1 | -0.5 | 8.8 | -7.7 | -0.6 | -2.1 | / | /
COc1cccc(CNc2nc3cc(-c4cscc4C)sc3c(=O)n2C)c1 | -4.2 | -37.8 | 2.7 | 3.6 | 0.3 | / | /
COCCCNC(=O)c1ccc2nc3ccccc3c(=O)n2c1 | 30.8* | 0.1 | -447.0 | i | -1.5 | 60.0* | 67.9*
CC(=O)c1ccc(-c2ccc(C(=O)NCC3CCCO3)o2)cc1 (stereo not given) | 29.5* | 2.3 | i | i | -8.0 | 42.7* | 45.0*
SMILES | KLK7 zymogen act | sPLA2-III inh | ADAM17 inh | ADAM10 inh | CendR NRP1 mod | KLK7 act conf | EDANS-DABCYL int | others
CCOC(=O)c1csc(NC(=O)C2CCCN(S(=O)(=O)c3ccc(C)cc3)C2)n1 (stereo not given) | 0.2 | -27.4 | 2.7 | 1.1 | / | / | /
O=C(NCc1ccco1)C1CCCN(S(=O)(=O)c2ccc([N+](=O)[O-])cc2)C1 (stereo not given) | -0.5 | -5.1 | 1.0 | -0.8 | / | / | /
Cc1cc(C)[n+](-c2ccc(C(C)C)cc2)c2[nH]c(=O)[nH]c(=O)c12 | 27.4* | 0.5 | i | i | 7.2 | 61.0* | 65.2*
CCCCNC(=O)c1cc2c(=O)n3cccc(C)c3nc2n(Cc2ccncc2)c1=N | 44.5* | 2.5 | i | i | -10.9 | 0.0 | -1.7
N#Cc1ccc(-c2cccc3nccn23)cc1 | 78.3* | 6.2 | i | i | -7.2 | 72.7* | 67.9*
CC1(C)Cc2c(ccc3ccccc23)C2=C(C(=O)N3CCCC3)C(=O)C(=O)N21 | 13.2* | -4.2 | -16.0 | -37.6 | 3.5 | 1.7 | 0.7
N#C/C(=C/c1ccc(-c2ccc(S(N)(=O)=O)cc2)o1)C(=O)Nc1ccccc1 | 26.9* | -10.4 | -22.5 | -78.7 | 4.7 | 16.5* | 0.4 | EDANS interf=i
CC(=O)Nc1ccc(S(=O)(=O)Nc2nc3ccccc3nc2-n2ccc(=NC(=O)c3ccc(F)cc3)cc2)cc1 | 81.2* | -18.9 | -8.3 | -15.8 | -83.3 | 95.5* | 87.3*
Cc1cc(C)nc(NS(=O)(=O)c2ccc(N/C=C\C(=O)c3ccc(Cl)cc3)cc2)n1 | -0.8 | -27.5 | -4.7 | -0.3 | -38.0 | / | /
O=C(CSc1nnc(-c2ccc(Cl)cc2)n1-c1ccc(Cl)cc1)N/N=C/c1ccco1 | 0.6 | -14.7 | 4.8 | 7.0 | -10.0 | / | /
N#CCc1nn2c(-c3ccccc3)ccnc2c1C#N | 14.9* | -12.0 | -370.9 | i | -8.2 | 8.3 | 4.7*
CCOc1ccc(/C=C/C(=O)Nc2ccc(C(N)=O)cc2)cc1OC | 42.5* | 6.3 | -19.1 | -57.4 | 7.8 | 85.0* | 94.2*
COC(=O)c1ccc(Cn2ccc3ccc(-c4ccc5ccn(C(=O)c6ccccc6OC)c5c4)cc32)cc1 | -3.3 | -0.7 | -9.2 | -43.1 | / | / | /
CCc1cc(=O)oc2c(CN3CCN(C)CC3)c(O)ccc12 | 37.6* | -1.5 | i | i | -16.9 | 72.0* | 70.5*
O=[N+]([O-])c1cccc(I)c1 | -0.1 | 0.1 | -4.2 | -8.1 | / | / | /
CC(=O)C1=C(C)N(CC(C)C)C(=S)NC1c1ccc(Br)cc1 (stereo not given) | 0.4 | 3.2 | -3.4 | 0.0 | / | / | /
